Bioassay records: PubChem BioAssay, National Center for Advancing Translational Sciences (NCATS)
CHX counter – counter-screen for Shiga toxin inhibitors: cycloheximide protein synthesis inhibition | max response, % | actives 12% (n = 300,000) | cell reporter, cycloheximide protein synthesis inhibition counterscreen; in the data active = max response mostly above about 13%, no sharp cut-off; inactive = mostly below about 14%; also: read at 38.3 µM for the half of the compounds with a filed dose
NS1 inh – inhibitors of influenza NS1 protein function; actives 0.4% (n = 270,000); Potency, µM (doses to about 46.1 µM); calls by dose curve; also: actives are rising curves; nearly all actives have a fitted effect of over 50% in size
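Growth recovery, yeast-based: influenza A NS1 expressed in S. cerevisiae causes slow growth, and suppressors are detected by OD600. The parent strain without NS1 is used as positive control.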
AmpC detergent – inhibitors of E. coli AmpC beta-lactamase with detergent. Potency, µM (top dose mostly 114 µM), most hits filed as inhibitors. P00811. AID 485294. actives 0.041% (n = 370,000). AmpC hydrolysis of nitrocefin, absorbance 480 nm, 0.01% Triton; also: nearly all actives have a fitted effect of over 25% in size
Target sequence (P00811 whole entry, looked up): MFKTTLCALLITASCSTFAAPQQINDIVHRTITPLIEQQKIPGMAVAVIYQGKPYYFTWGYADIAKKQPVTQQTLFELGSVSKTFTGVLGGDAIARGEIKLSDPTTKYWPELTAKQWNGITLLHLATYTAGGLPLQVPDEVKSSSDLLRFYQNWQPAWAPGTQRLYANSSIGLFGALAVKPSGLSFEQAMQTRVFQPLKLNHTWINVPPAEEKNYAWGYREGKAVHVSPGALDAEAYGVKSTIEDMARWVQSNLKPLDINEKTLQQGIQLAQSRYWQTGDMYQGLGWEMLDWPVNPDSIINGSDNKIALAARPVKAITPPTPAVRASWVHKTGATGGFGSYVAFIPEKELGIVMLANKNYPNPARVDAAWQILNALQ
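AmpC (5.3 nM in the dispensed reagent) in 20 mM phosphate pH 7.0 with 0.01% (detergent screen) or 0.0001% Triton X-100 was preincubated with compounds for 15 min at room temperature. Nitrocefin was then added from an 800 uM solution, and hydrolysis was followed at 480 nm.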
AmpC inh no detg – inhibitors of E. coli AmpC beta-lactamase without detergent; AmpC nitrocefin hydrolysis, absorbance 480 nm, 0.0001% Triton; Potency, µM (doses to about 57.1 µM), actives largely listed as inhibitors; actives 0.52% (n = 330,000); AID 485341; also: nearly all actives have a fitted effect of over 20% in size
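AmpC (5.3 nM in the dispensed reagent) in 20 mM phosphate pH 7.0 with 0.01% (detergent screen) or 0.0001% Triton X-100 was preincubated with compounds for 15 min at room temperature. Nitrocefin was then added from an 800 uM solution, and hydrolysis was followed at 480 nm.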
Shiga toxin inh – Shiga toxin inhibition; AID 2315; Vero cells, Shiga toxin protein synthesis inhibition reporter; actives 9.2% (n = 290,000); inhibition, % at 38.7 µM; in the data active = inhibition mostly above about 28%, no sharp cut-off; inactive = mostly below about 43%
Each line names hits and unclear results; the compound was inactive in the other large screens. Only a selection was taken, and hits are over-represented in it overall. Unless noted, calls follow the shape of the dose curve; as a rule, active = well fitted curve in the direction sought with a large enough effect; inconclusive = small, poorly fitted or top-dose-only effect, or another doubt; inactive = no such curve, though single readings can be large; an effect the other way counts as inactive or inconclusive.

COc1cc(C2CC(=O)Nc3c2c(=O)nc2c(C)cccn32)cc(OC)c1OC (stereo not drawn)	none (no result: NS1 inh)
Cc1nnc(NC(=O)c2c(F)cccc2F)s1	AmpC inh no detg 18µM
COc1ccccc1OCCn1cc(C=O)c2ccccc21	none
CCS(=O)(=O)/N=C(\N)c1ccccc1	CHX counter 30, AmpC detergent inconclusive
CN(C)c1ccc(N/C=C/C(=O)c2ccccc2)cc1	CHX counter 28, Shiga toxin inh 78
CCCC(=O)Nc1nc(C)c(-c2csc(Nc3ccc(Cl)cc3)n2)s1	NS1 inh inconclusive
COc1ccc(C(=O)OCCc2ccc(O)cc2)cc1	CHX counter 38, AmpC detergent inconclusive, Shiga toxin inh 50
COc1cc(SC)ccc1C(=O)NCCOc1c(C)cc(C)cc1C	none
CCC1C(=O)NCCN1C(=O)c1cc(COc2cc(C)ccc2C)on1 (stereo not drawn)	none
C/C(=N\NC(=O)c1ccc(Br)cc1)c1cccc(NC(=O)c2cccnc2)c1	none
CC(=O)Oc1cccc(NC(=O)c2cccc(C(=O)Nc3cccc(OC(C)=O)c3)c2)c1	AmpC detergent inconclusive (no result: Shiga toxin inh)
O=C(c1ccco1)N1CCc2[nH]nc(-c3ccccc3)c2C1	none
Cc1ccc(C(=O)OCC(=O)NCc2cccs2)c(C)c1	CHX counter 41, Shiga toxin inh 113
Cc1cc(C)c2c(=O)cc(C(=O)NCc3ccc(S(N)(=O)=O)cc3)oc2c1	none (no result: CHX counter, NS1 inh, AmpC inh no detg, Shiga toxin inh)
C(=C\c1ccccc1)/C=N/N1CCN(Cc2ccccc2)CC1	CHX counter 27, AmpC detergent inconclusive, Shiga toxin inh 43 (no result: NS1 inh)
Nc1c(-c2cccc(Cl)c2)cnn1-c1ccccc1	CHX counter 45, Shiga toxin inh 70
Cc1nc2cc(N=NC3=C(O)CCCC3=O)ccc2s1	CHX counter 61, Shiga toxin inh 89
COc1ccccc1C(=O)NCCC(=O)NNC(=O)Cn1ccc(C(F)(F)F)n1	none (no result: CHX counter, NS1 inh, Shiga toxin inh)
CC(=O)c1csc(COc2ccc(Cl)cc2)n1	CHX counter 44.2, Shiga toxin inh 38.5
COc1cc(/C=N/Nc2ccccc2[N+](=O)[O-])ccc1OC(=O)c1ccccc1F	CHX counter 30.6, Shiga toxin inh 44.9 (no result: NS1 inh)
Cc1ccc(S(=O)(=O)n2nc(-c3ccco3)nc2NCc2ccc(N(C)C)cc2)cc1	none (no result: CHX counter, NS1 inh, AmpC inh no detg, Shiga toxin inh)
Cc1ccc(C(=O)Nc2nc(=O)n(C(=O)c3ccccc3Cl)s2)cc1	CHX counter 31, Shiga toxin inh 49
Cc1cccc(Nc2nnc(SCC3CCCCO3)s2)c1C (stereo not drawn)	CHX counter 54, Shiga toxin inh 66
Nc1ncnc2c([C@@H]3O[C@@H](CO)[C@H](O)[C@@H]3O)nsc12	none (no result: CHX counter, AmpC detergent, AmpC inh no detg, Shiga toxin inh)
COc1ccc(C(=O)Nn2c(SCC(=O)c3ccccc3)nc3ccccc3c2=O)cc1	CHX counter 38, AmpC detergent inconclusive
C/C(=N/NC(=O)c1cccs1)c1ccc(NC(=O)COc2ccc(Cl)cc2Cl)cc1	CHX counter 33, AmpC detergent inconclusive, Shiga toxin inh 94
CN(C)c1ccc(N2CC(C)(C)C2=O)cc1	CHX counter 33, Shiga toxin inh 44 (no result: NS1 inh)
O=C(O)CC1c2ccccc2CCN1C(=O)Nc1cc(Cl)ccc1Cl (stereo not drawn)	none (no result: CHX counter, NS1 inh, AmpC inh no detg, Shiga toxin inh)
CCOC(=O)c1sc(Nc2nc3cc4c(cc3s2)OCO4)cc1C	CHX counter 43, NS1 inh inconclusive, Shiga toxin inh 82
Cc1ccccc1OCC(=O)OCc1cc(=O)n2nc(-c3cccs3)sc2n1	none (no result: CHX counter, NS1 inh, AmpC inh no detg, Shiga toxin inh)
O=C(NC1=NCCS1)c1ccc(Br)s1	AmpC detergent inconclusive
COc1cccc(C(=O)Nc2ccc(C3CC3(Cl)Cl)cc2)c1 (stereo not drawn)	CHX counter 28, Shiga toxin inh 85
COc1ccc(NC(=O)c2cc(-c3cccs3)on2)cc1	CHX counter 29.0, Shiga toxin inh 72.7
O=C(Nc1nc2cc3c(cc2s1)OCO3)C1=COCCO1	none
CC(=O)Nc1ccc(Nc2nc3c(S(=O)(=O)c4cccc(Cl)c4)nnn3c3ccsc23)cc1	none (no result: CHX counter, NS1 inh, AmpC inh no detg, Shiga toxin inh)
C/C(=N\NC(=O)c1ccncc1)c1cccnc1	none
O=C(c1cc(COc2ccc(F)cc2F)on1)N1C[C@H]2CC[C@H]1C2	CHX counter 52, Shiga toxin inh 101
O=C(N1CCCC1)N1CCN(c2ncnc3c(-c4ccc(Cl)cc4)nsc23)CC1	CHX counter 34.5, AmpC detergent inconclusive, Shiga toxin inh 97.2
CC1CN(CC(=O)Nc2ccc(S(N)(=O)=O)cc2)CC(C)O1 (stereo not drawn)	none
COc1ccc(-c2cc(C(=O)NC3CCCC3)no2)cc1OC	CHX counter 24, Shiga toxin inh 26
Cc1ccc(C)n1-n1cnc2sc(-c3ccccc3)cc2c1=O	CHX counter 14.3
CCCCC(=O)N/N=C/c1ccc(Sc2cccc3cccnc23)o1	CHX counter 39
O=C(NCCc1ccccc1F)C1CCCN1S(=O)(=O)c1ccc2ccccc2c1 (stereo not drawn)	CHX counter 21.0
C=CCNC(=O)NC(=O)CN1C(=O)NC(c2ccccc2)(c2ccccc2)C1=O	AmpC detergent inconclusive
Cc1cc(=O)oc2cc(NC(=S)NNC(=O)c3c(Cl)cnn3C)ccc12	Shiga toxin inh 47.9
CN(CCCNC(=O)CCc1cn(C)c2ccccc12)C1CCCCC1	none
Cc1cccc(NC(=S)NN2CCN(C)CC2)c1	none
CC(Cc1cccs1)NC(=O)Nc1ccccc1 (stereo not drawn)	Shiga toxin inh 63.7
Cc1cccc(NC(=O)C2C3CCC4C(CCC32)C4(Cl)Cl)c1 (stereo not drawn)	AmpC inh no detg 32µM
C=CCN=C(NC#N)SCc1ccccc1	AmpC detergent inconclusive
O=C(NC(O)C(=O)c1ccccc1)c1cccs1 (stereo not drawn)	none
COc1cc(-c2nnc(-c3ccncc3)o2)ccc1OCc1ccccc1	none
CN(C)C(CNC(=O)c1ccc(NS(=O)(=O)c2ccc3[nH]c(=O)[nH]c3c2)cc1)c1ccccc1 (stereo not drawn)	none (no result: CHX counter, NS1 inh, Shiga toxin inh)
CCOC(=O)N1CCC(NC(=O)c2ccc3c(c2)sc2nc(-c4ccc(OC)cc4)cn23)CC1	CHX counter 20, Shiga toxin inh 57
COC(=O)c1ccc(-n2c(C)ccc2-c2ccccc2)cc1	CHX counter 13.7
O=C(Cn1nc(C(=O)O)c2ccccc2c1=O)Nc1ccc(Cl)c(S(=O)(=O)N2CCOCC2)c1	none (no result: CHX counter, NS1 inh, AmpC detergent, Shiga toxin inh)
Cc1cc(C)n(CCOC(=O)c2sc3ccccc3c2Cl)n1	CHX counter 18.4
COc1cccc(C(=O)NC(=O)Nc2cc(C)[nH]n2)c1	CHX counter 39, Shiga toxin inh 84
Cc1ccc(Cn2nc(C)cc2C(=O)Nc2ccc(Cl)cc2)cc1	CHX counter 39, Shiga toxin inh 72
O=C(COc1cccc(NC(=O)c2ccccc2)c1)c1ccc(F)cc1	AmpC detergent inconclusive
Fc1ccc(N2N=C(c3cccs3)CC2c2ccccc2)cc1 (stereo not drawn)	none (no result: NS1 inh)
O=C(Nc1ccccc1C(=O)N/N=C/c1ccc(F)cc1)c1ccccc1Br	CHX counter 17.3
